Screening data from PubChem.
PAX8 reporter – inhibitors of PAX8-driven TPO luciferase reporter, primary screen, RMG-I cells, single concentration; SteadyGlo, 24 h; inhibition, % at 12.6 µM; hit rate 1.2% among 360,000; AID 652154, 2013;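 active = mean replicate inhibition at least 60% with every replicate also reaching 60%; inconclusive = only one of the two criteria is met; inactive = mean below 60% and not all replicates reaching 60%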;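 also: luciferase light reporting Pax8 driven TPO promoter activity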
EWS-Fli block – EWS/Fli-driven NR0B1 reporter inhibitors, primary screen, A673 cells, NR0B1 luciferase, luminescence, MLPCN library; viability-normalised; inhibition, % at 12.6 µM; hit rate 0.67% among 350,000;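 active = mean inhibition of at least 50% after viability correction, with every replicate also passing that limit; inconclusive = mean reaches 50% but only one of two replicates passes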;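 also: firefly luciferase signal divided by Alamar Blue viability fluorescence both relative to DMSO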
TRPM1 prom inh – inhibitors of MITF-dependent TRPM1 promoter reporter, primary screen, cell-based, SK-MEL-5, single point, luciferase. SK-MEL-5 TRPM1 promoter luciferase, 24 h. AID 488899, 2010. hit rate 0.83% among 330,000. inhibition, % at 12.5 µM;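 active = mean inhibition across replicates of 60% or more, whatever share of single replicates reaches that level; inconclusive = some that reach 60%, reason not given; inactive = mean inhibition across replicates below 60%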
esBAF inh – Bmi1 luciferase reporter increase in mESCs, primary screen, esBAF inhibitor project, mouse ES cells, Bmi1 luciferase knock-in, single point; reporter increase, % at 12.5 µM; hit rate 2% among 350,000; 24 h; 100% = twice the neutral-well signal; AID 602393, 2012; in the data active = activation above about 40%; inconclusive = no clear call, values can overlap the other calls;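 also: a rise in the Bmi1 reporter signal indicates esBAF inhibition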
Wnt act – Wnt/beta-catenin pathway activators, primary screen, cell-based, plate reader, single point. hit rate 1.2% among 300,000. activation, % at 9.35 µM. Wnt/beta-catenin reporter cell assay, activator; in the data active = activation above about 30%, passing the limit was not always enough; inconclusive = no clear call, values can overlap the other calls
MITF act – activators of MITF-driven TRPM1 promoter reporter, primary screen, cell-based, SK-MEL-5, luciferase, single point; SK-MEL-5 TRPM1-promoter luciferase, 24 h; % of positive control, neutral wells = 0; activation, % at 12.5 µM; hit rate 0.75% among 300,000;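 active = mean activation of at least 80% with every replicate also reaching 80%; inconclusive = mean reaches 80% but some replicate falls short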
Each line names hits and unclear results; the compound was inactive in the other large screens. In the library only some 4% were active in any assay of this set; here they are far more common.

C[C@@H]1CCCCO[C@@H](CN(C)C)[C@H](C)CN([C@H](C)CO)C(=O)c2cc(NC(=O)Nc3ccc(C(F)(F)F)cc3)ccc2O1	PAX8 reporter 63 (no result: TRPM1 prom inh, Wnt act, MITF act)
C[C@H]1CN([C@@H](C)CO)C(=O)Cc2cc(NC(=O)Nc3ccc(C(F)(F)F)cc3)ccc2O[C@@H]1CN(C)Cc1ccccc1	none (no result: TRPM1 prom inh, Wnt act, MITF act)
O=C(/C=C/N1CCOCC1)c1ccc(-c2ccccc2)cc1	none (no result: PAX8 reporter, EWS-Fli block, Wnt act)
COc1ccc(/C=C/c2nc(-c3ccccc3O)n[nH]2)cc1OC	esBAF inh 62, MITF act 143 (no result: EWS-Fli block)
CN1c2ccc(-c3ccccc3F)cc2[C@H]2[C@H](CCN2C(=O)CN2CCOCC2)[C@@H]1CO	none (no result: TRPM1 prom inh, Wnt act, MITF act)
COc1ccc(-c2nc(-c3ccccn3)no2)cc1	PAX8 reporter 104, EWS-Fli block 86, TRPM1 prom inh 87 (no result: esBAF inh)
O=C(Nc1nnc(C2CC2)s1)c1cc2ccccc2o1	esBAF inh 46, Wnt act inconclusive
c1ccc(CNc2ncnc3c2cnn3-c2ccccc2)cc1	esBAF inh inconclusive (no result: PAX8 reporter, EWS-Fli block, Wnt act)
CCOc1ccc(C(=O)O/N=C(\N)c2ccccn2)cc1	PAX8 reporter 128, EWS-Fli block 81, TRPM1 prom inh 67 (no result: MITF act)
O=C(Oc1c(CN2CCOCC2)cc(Cl)c2cccnc12)c1ccc(F)cc1	TRPM1 prom inh 64 (no result: PAX8 reporter, EWS-Fli block, Wnt act)
O=C(NNC(=O)c1cc2ccccc2cc1O)NC1CCCCC1	none
C[C@@H]1CN([C@@H](C)CO)C(=O)c2cc(C#CCN(C)C)cnc2O[C@H]1CN(C)C(=O)c1cccc(F)c1	none (no result: PAX8 reporter, TRPM1 prom inh, Wnt act, MITF act)
CO[C@H]1CN(C)C(=O)c2cc(NC(=O)Nc3c(C)noc3C)ccc2OC[C@H](C)N(C)C[C@@H]1C	none (no result: TRPM1 prom inh, Wnt act, MITF act)
Cc1cc2nc(C3CCCN(C(=S)Nc4ccccc4C)C3)[nH]c2cc1C (stereo unspecified)	none (no result: PAX8 reporter, EWS-Fli block)
O=C(CSC1=NCCS1)Nc1ccc(F)cc1	none (no result: esBAF inh)
O=C(C[C@H]1C=C[C@@H](NC(=O)C2CC2)[C@H](CO)O1)NCc1ccccc1Cl	none (no result: TRPM1 prom inh, Wnt act, MITF act)
CO[C@@H]1CC[C@@H]2CCOc3ccc(C#N)cc3C(=O)N(C)C[C@H](C)C(=O)N(C)C[C@@H]1O2	none (no result: TRPM1 prom inh, Wnt act, MITF act)
C[C@@H]1CN([C@@H](C)CO)C(=O)c2c(c3ccccc3n2C)-c2ccccc2CO[C@@H]1CN(C)Cc1ccc(-c2ccccc2)cc1	PAX8 reporter 63 (no result: TRPM1 prom inh, esBAF inh, Wnt act, MITF act)
CCOC(=O)c1sc(NC(=O)c2ccc3ncsc3c2)nc1C	EWS-Fli block 87, esBAF inh 51 (no result: TRPM1 prom inh, MITF act)
C[C@@H]1CN([C@@H](C)CO)C(=O)c2cccc(NC(=O)CCCCCC(=O)Nc3ccccc3N)c2O[C@@H]1CN(C)S(C)(=O)=O	none (no result: TRPM1 prom inh, esBAF inh, Wnt act, MITF act)
C[C@H](CO)N1C[C@H](C)[C@H](CN(C)S(=O)(=O)c2ccccc2F)OCc2ccccc2-c2c(n(C)c3ccccc23)C1=O	none (no result: TRPM1 prom inh, Wnt act, MITF act)
COC(=O)/C(C#N)=C/c1ccc(OC(=O)c2ccccn2)cc1	EWS-Fli block 51.6 (no result: esBAF inh)
Cc1ccccc1-c1noc(-c2ccccc2C(=O)O)n1	none
Cc1ccc(S(=O)(=O)N(C)C[C@@H]2OCCCC[C@@H](C)Oc3ccc(NS(=O)(=O)c4ccc(Cl)cc4)cc3C(=O)N([C@H](C)CO)C[C@@H]2C)cc1	none (no result: TRPM1 prom inh, Wnt act, MITF act)
CCc1ccc(CN(C(=O)c2cc3ccccc3oc2=O)C2CCS(=O)(=O)C2)cc1 (stereo unspecified)	esBAF inh 86 (no result: PAX8 reporter, EWS-Fli block, Wnt act, MITF act)
CC1(C)Cc2c(sc3nc(-c4cccs4)n(N)c(=O)c23)CO1	esBAF inh 73 (no result: PAX8 reporter, EWS-Fli block, Wnt act)
CCOc1ccc(-c2nnc(SCC(=O)Nc3ccc4c(c3)c3ccccc3n4CC)n2N)cc1	TRPM1 prom inh 78 (no result: EWS-Fli block)
COc1cc(NS(=O)(=O)c2ccc(NC(=S)NC(=O)/C=C/c3ccc(F)cc3)cc2)ncn1	Wnt act 41
C/C=C/c1ccc2c(c1)O[C@@H](CN(C)C(=O)Cc1ccccc1)[C@H](C)CN([C@H](C)CO)S2(=O)=O	none (no result: PAX8 reporter, TRPM1 prom inh, Wnt act, MITF act)
CC(=O)Nc1ccc(NC(=O)c2cccc(-c3cc4ccccc4oc3=O)c2)cc1	esBAF inh 66
Cc1ccc(-c2nc3[nH]c(=O)cc(NC(=O)C(C)C)n3n2)cc1	none
Cc1ccc(N(C(=O)c2cc3ccccc3oc2=O)C2C=CS(=O)(=O)C2)cc1 (stereo unspecified)	PAX8 reporter 77 (no result: esBAF inh)
CC1CC(C)(C)Nc2ccc(N=O)cc21 (stereo unspecified)	TRPM1 prom inh 61 (no result: esBAF inh)
C=CCn1cnc2c(sc3nc(C)cc(C)c32)c1=O	none (no result: esBAF inh, MITF act)
O=C(c1ccccc1)c1ccc2cc(O)ccc2c1	esBAF inh 55.1
COc1cc(OC)c2c(-c3cccc(-c4ccc(OC)c(F)c4)c3)cc(=O)oc2c1	PAX8 reporter 89
O=C(Nc1ccc(F)c(Cl)c1)c1ccccc1	esBAF inh 70.0, Wnt act inconclusive
CCNC(=O)[C@@H]1[C@@H](CO)[C@@H]2Cn3c(cccc3=O)[C@@H]2N1C(=O)C1CCCC1	none (no result: TRPM1 prom inh, Wnt act, MITF act)
C[C@H]1CN([C@@H](C)CO)C(=O)Cc2cc(NC(=O)Nc3ccc(F)cc3)ccc2O[C@@H]1CN(C)Cc1ccc(Cl)c(Cl)c1	none (no result: TRPM1 prom inh, Wnt act, MITF act)
C[C@H]1CCCCO[C@H](CN(C)C(=O)Cc2ccccc2)[C@@H](C)CN([C@@H](C)CO)C(=O)c2cc(NC(=O)Nc3ccccc3)ccc2O1	none (no result: TRPM1 prom inh, Wnt act, MITF act)
O=C(Nc1ccc2c(c1)OCO2)c1ccc(Cl)cc1Cl	none (no result: EWS-Fli block)
Clc1ccc(Nc2ncnc3c2cnn3-c2ccccc2)cc1	esBAF inh 84.8 (no result: TRPM1 prom inh, MITF act)
O=C(Nc1ccc(N2CCCC2)c(Cl)c1)c1cccc(-c2cc3ccccc3oc2=O)c1	none (no result: esBAF inh)
Cc1ccc(NC(=O)C2CCCN(C(=O)Nc3ccc(F)cc3)C2)cc1 (stereo unspecified)	none
COc1ccc(-c2cc(C(=O)NN)[nH]n2)cc1	none (no result: esBAF inh)
CN1CCN(/C=N/c2sc3c(c2C#N)CCCCC3)CC1	esBAF inh 81 (no result: PAX8 reporter, EWS-Fli block, Wnt act)
CCc1ccc(C(=O)Nc2nc(C)cs2)s1	Wnt act inconclusive
C[C@@H]1CCCCO[C@@H](CN(C)Cc2ccc(Cl)c(Cl)c2)[C@H](C)CN([C@H](C)CO)C(=O)c2cc(NC(=O)NC3CCCCC3)ccc2O1	PAX8 reporter 65.2 (no result: TRPM1 prom inh, Wnt act, MITF act)
CSc1ccccc1-c1nnc(-c2ccccc2)o1	esBAF inh 43 (no result: PAX8 reporter, EWS-Fli block, Wnt act)
CCOC(=O)c1ccc(NC(=O)/C=C/c2cccs2)cc1	MITF act 88 (no result: esBAF inh)
C[C@@H]1CN([C@H](C)CO)C(=O)c2cc(NC(=O)CCCN(C)C)ccc2O[C@@H](C)CCCCO[C@@H]1CN(C)S(C)(=O)=O	none (no result: TRPM1 prom inh, Wnt act, MITF act)
O=C(NC1CCCC1)c1cc(-c2ccc(Cl)cc2Cl)on1	MITF act 97.4 (no result: EWS-Fli block)
C[C@@H]1CN([C@H](C)CO)C(=O)c2cc(C#CCN(C)C)cnc2O[C@H]1CN(C)Cc1ccc2c(c1)OCO2	none (no result: PAX8 reporter, TRPM1 prom inh, Wnt act, MITF act)
C[C@@H]1CN([C@@H](C)CO)C(=O)c2cc(NC(=O)Nc3cccc4ccccc34)ccc2O[C@@H](C)CCCCO[C@H]1CN(C)CC1CC1	none (no result: TRPM1 prom inh, Wnt act, MITF act)
C#CCN1C(=O)S/C(=C\c2ccc(-c3ccc(C(=O)O)cc3C)o2)C1=O	esBAF inh 86
CCOC(=O)C1=C(CSc2nc(-c3ccccc3)ccc2C#N)OC(N)=C(C#N)C1c1ccc(OC)cc1 (stereo unspecified)	esBAF inh 54 (no result: PAX8 reporter, EWS-Fli block, Wnt act)
C/C=C/c1cnc2c(c1)C(=O)N([C@H](C)CO)C[C@H](C)[C@H](CN(C)Cc1ccc3c(c1)OCO3)O2	none (no result: TRPM1 prom inh, Wnt act, MITF act)
CCCC(=O)NC(c1ccccc1OC)c1ccc2cccnc2c1O (stereo unspecified)	TRPM1 prom inh 80.6 (no result: PAX8 reporter, EWS-Fli block, esBAF inh, Wnt act)
O=C(c1cc(-c2ccccc2O)on1)N1CCCCCC1	esBAF inh 59.7, MITF act 125.1
